Laboratory results published in PubChem BioAssay AID492998 (Southern Research Specialized Biocontainment Screening …, 2010).
The campaign covered roughly 2,300 compounds. About 550 (24%) were called active. How the calls were made is not given here. Only a sample is shown. Measured potencies and affinities stand elsewhere.

Test: Vero E6 cell cytotoxicity, dose response, cytotoxicity control for non-replicating M. tuberculosis project, secondary assay (AID 492998)
Settings: series mostly up to 20 µM

Compound	outcome
COC(=O)c1ccc(OCC(=O)c2cccc(OC)c2)cc1	inactive
COc1ccc(C(=O)Nc2nnc(C3=COCCO3)o2)cc1	inactive
CCOc1ccc(-c2nnc(NC(=O)CCCOc3cccc(C)c3)o2)cc1	inactive
N[C@@H](Cc1ccccc1)c1nnc(SC/C=C/c2ccccc2)o1	inactive
CSCCC(=O)N1CCCC(N2CCN(c3cccc(C(F)(F)F)c3)CC2)C1 (stereo unspecified)	inactive
COc1cccc(CN2CCC(N(CCc3ccccc3)Cc3ccccc3)CC2)c1OC	inactive
Cc1cc2ccccc2n1CCNC(=O)C(C)(C)C	inactive
O=C(COc1ccc(Nc2ccccc2)cc1)OCC(=O)N1CCCCC1	inactive
CC(C)c1nnc(NC(=O)c2sc3ccccc3c2Cl)s1	inactive
CCc1nnc(NC(=O)c2cc3ccccc3oc2=O)s1	inactive
O=C(c1ccc([N+](=O)[O-])o1)N1CCc2ccccc2C1	inactive
COC(=O)c1sc(NC(=O)c2ccc([N+](=O)[O-])o2)c(C#N)c1C	inactive
O=C(Nc1sc2c(c1C(=O)O)CCCCC2)c1ccccc1F	inactive
CC(C)Cn1c(N)c(C(=O)COC(=O)c2ccc([N+](=O)[O-])o2)c(=O)n(C)c1=O	inactive
O=C(Nc1sc2c(c1C(=O)O)CCCC2)c1ccc(F)cc1	inactive
COc1ccc(COc2cccc(C=O)c2)cc1	inactive
CCc1ccccc1NC(=O)C1COc2ccccc2O1 (stereo unspecified)	inactive
O=C(OCc1cccc(F)c1)c1ccc2c(=O)n3c(nc2c1)CCC3	inactive
Cc1c(Cl)cccc1NC(=O)C(=O)NNC(=O)c1ccccc1F	inactive
COc1cccc(N2C(=O)NC(=O)/C(=C/c3ccc([N+](=O)[O-])s3)C2=O)c1	inactive
c1ccc2sc(SCc3ccc(-c4nnco4)cc3)nc2c1	inactive
Oc1c(Br)cc(Br)cc1/C=N/c1nccs1	inactive
C/C(=N\NC(=O)c1nn(C)cc1Cl)c1ccncc1	inactive
Cc1cc(N2CCC(C)CC2)nc(-n2nc(C)cc2C)n1	inactive
CC(=O)c1ccc(OC(=O)c2ccc(-n3nc(C)cc3C)cc2)cc1	inactive
CCOc1ccc(OCC(=O)Nc2ccc(OC)cc2)cc1	inactive

Compound	outcome
CCOc1ccc(NC(=O)Cn2sc3nc(C)cc(C)c3c2=O)cc1	inactive
CC1(C)OC(c2ccccc2)=C/C(=C\C=N\NC(=O)c2ccncc2)O1	inactive
COc1ccc(N2CCN(CC(=O)NC(=O)NC(C)(C)C)CC2)cc1	inactive
CN(C(=O)COC(=O)c1ccc([N+](=O)[O-])cc1Cl)C1CCCCC1	inactive
O=C(N/N=C/c1ccc[nH]1)c1ccc(Cl)cc1	inactive
Cc1ccc(O)c(C(=O)c2cc(C#N)c(=O)n(-c3nccs3)c2)c1	inactive
O=C(CC1CCCC1)OCn1nnc2ccccc2c1=O	inactive
COc1ccc(-n2c3c(cc(C(=O)NNc4ccccc4)c2=O)C(=O)CC(C)(C)C3)cc1	inactive
CCOC(=O)C1(O)CC(C)=NN1C(=O)c1cccc(Br)c1 (stereo unspecified)	inactive
CCOC(=O)c1c(C)nc2c3ccccc3ccn12	inactive
CCOC(=O)Cc1cc(=O)n2[nH]cc(-c3ccc(Cl)cc3)c2n1	inactive
CCOC(=O)Cc1ccc(NCc2ccc(Cl)cc2)cc1	inactive
CCOc1ccc(NC(=O)CCc2ccc(C)o2)cc1	inactive
CC(C)(C)NC(=O)C(=O)NNC(=O)COc1ccc(Br)cc1	inactive
O=C(COC(=O)c1cccc(C(F)(F)F)c1)NCc1ccccc1	inactive
CCOC(=O)COc1ccc2c(c1)c(C(=O)OCC)c(C)n2CC	inactive
CCCCN1CCC(O)(c2ccccc2)C(C(=O)c2ccccc2)C1 (stereo unspecified)	inactive
CCOc1c(OC(C)=O)ccc(/C=C2\N=C(SCC)SC2=O)c1[N+](=O)[O-]	inactive
O=Cc1ccc(OC2OCCOC2Oc2ccc(C=O)cc2)cc1 (stereo unspecified)	inactive
Cc1cc2nc(CSc3ccc(Cl)cc3)cc(=O)n2[nH]1	inactive
CS(=O)(=O)Cc1nc2ccccc2oc1=O	inactive
COc1cccc2cc(-c3nc4ccccc4o3)c(=O)oc12	inactive
O=C(CCN1CCN(C/C=C/c2ccccc2)CC1)Nc1ccc(Cl)cc1	inactive
Cc1ccc(-c2nnc(COC(=O)c3cccs3)o2)cc1	inactive
CCOC(=O)C(=NCCOC)NNc1cc(Cl)ccc1Cl	inactive
OC(COc1ccccc1Cl)CN1CCN(CC(O)COc2ccccc2Cl)CC1 (stereo unspecified)	inactive

Compound	outcome
O=C(COc1ccccc1)NCCSCc1ccc(Cl)cc1	inactive
Cc1cccc(OCC(O)Cn2c(=N)n(Cc3ccccc3)c3ccccc32)c1 (stereo unspecified)	inactive
OC(COc1ccc2ccccc2c1Br)Cn1ccnc1 (stereo unspecified)	inactive
CC(=O)n1cc(/C=C2/N=C(c3ccccc3)OC2=O)c2ccccc21	inactive
COc1cc(C(=O)ON=C2C=C(C)C(=O)C(C)=C2)cc(OC)c1OC	inactive
CCOCC(=O)Nc1ccc(C)c(Cl)c1	inactive
Cc1cc(NC(=O)COC(=O)COc2ccc(C(=O)c3ccccc3)cc2)no1	inactive
O=C(O)c1ccc(NCc2ccc(Br)cc2)cc1	inactive
CC(=O)Nc1ccc(NC(=O)[C@@H]2CCCC[C@@H]2C(=O)O)cc1	inactive
O=C(COc1ccc2ccccc2c1)N1CCCC1	inactive
Nc1c(Cl)cc(Cl)cc1C(=O)OCC(=O)N1CCCC1	inactive
CCOC(=O)c1ccc(-c2ccc(C(=O)Nc3cccnc3)o2)cc1	inactive
CCOC(=O)C1CCCN(Cc2ccc(OCc3ccccc3)cc2)C1 (stereo unspecified)	inactive
CCC(C)NCCOc1ccc(C(C)(C)c2ccccc2)cc1 (stereo unspecified)	inactive
CN=C1S/C(=C\c2ccc(OCC(=O)OC)c(OC)c2)C(=O)N1C	inactive
CC(C)CSc1nnc2c3ccccc3n(C)c2n1	inactive
CC(C)[C@@H]1CC[C@@H](C)C[C@H]1OC(=O)C[n+]1cc(-c2ccc(Cl)cc2)n2c1CCCCC2	inactive
COc1ccc(NC(=O)c2cc3ccccc3o2)cc1	inactive
CCCn1nnnc1NCc1ccc(C(C)C)cc1	inactive
CCc1nonc1NC(=O)COc1ccc(Cl)c(C)c1	inactive
O=C1/C(=C/c2ccccn2)COc2ccccc21	inactive
Cn1nnc(NC(=O)COc2ccc(C3CCCCC3)cc2)n1	inactive
O=C(Oc1ccccc1)c1ccc(COC(=O)c2cnccn2)cc1	inactive
O=C(NCc1ccc(F)cc1)c1cnccn1	inactive
